An excerpt weighted towards active compounds, which were near 2.1% of everything screened.
EP2 modulator = EP2 receptor (human) modulation; P43116; EP2-expressing cells, cAMP HTRF FRET, PGE2 co-stimulation; induction, % at 25 µM; 260,000 tested, 0.83% active;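 active = compounds whose cAMP rise, as percent of the full-agonist control response, exceeds 60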;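 also: rat C6 glioma line stably carrying human EP2 under a CMV promoter; the protocol text gives 20 µM as final concentration; 100% = response of wells given 1 µM PGE2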
Target sequence (P43116 whole entry, looked up): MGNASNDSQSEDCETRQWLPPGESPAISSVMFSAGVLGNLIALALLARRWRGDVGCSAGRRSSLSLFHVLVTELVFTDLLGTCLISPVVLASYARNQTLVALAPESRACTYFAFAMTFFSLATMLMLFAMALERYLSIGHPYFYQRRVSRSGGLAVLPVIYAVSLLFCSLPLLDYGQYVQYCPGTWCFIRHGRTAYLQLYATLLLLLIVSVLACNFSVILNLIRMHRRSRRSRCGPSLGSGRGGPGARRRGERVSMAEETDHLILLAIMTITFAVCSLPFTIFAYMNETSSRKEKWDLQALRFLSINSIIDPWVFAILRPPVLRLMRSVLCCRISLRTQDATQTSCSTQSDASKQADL
CHT block = inhibits the human high affinity choline transporter. Q9GZV3. B-score at 10 µM. 310,000 tested, 0.86% active. AID 488975. CHT-expressing cells, membrane potential dye, choline response; hits give low values;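 active = B-score over 3 SD under the library average, and starting fluorescence ratio not unusually high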;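 also: choline stimulus applied at its EC90 after an EC20 pre-addition; B-score computed on integrated fluorescence ratio after choline addition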
PGE2 EP2 inh = inhibitors of human EP2 prostaglandin E2 receptor; inhibition, % at 25 µM; 260,000 tested, 0.52% active; P43116; C6 glioma cells expressing human EP2, cAMP TR-FRET; cells stimulated with saturating PGE2; AID 1422;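 active = percent inhibition above 40 after rounding to a whole number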;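 also: rat C6 glioma host cells with rolipram phosphodiesterase inhibitor present; the protocol text gives 20 µM as final concentration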
CHT PAM = allosterically activates the human high affinity choline transporter; Q9GZV3; CHT-expressing cells, membrane potential dye, choline EC20; hits give high values; LV-AA mutant CHT in HEK293 cells; B-score at 10 µM; 310,000 tested, 0.49% active; AID 488977;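 active = initial fluorescence not abnormally high and integrated response B-score, plate-corrected, over 3 SD above library mean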
CHT activ conf = human CHT activation, confirmatory screen | shares compounds with CHT PAM | CHT-expressing cells, membrane potential dye fluorescence (FDSS); % of choline EC20–EC90 response window; HEK293 expressing CHT LV-AA mutant; choline added at its EC20 | activation, % at 10 µM | 2,500 tested, 91% active;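 active = primary screen active, with duplicate mean activation above negative control mean plus 3 SD, cut at about 11% in these data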
HEK293 MP dye = counter-screen for CHT activators: effect in parental HEK293 cells | shares compounds with CHT PAM | membrane potential dye fluorescence (FDSS); measured after EC20 choline addition | ratio readout change at 10 µM, hits read low | 2,500 tested, 62% active;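 active = duplicate-averaged ratio beyond 3 SD from buffer wells, up or down, though filed actives are nearly all decreases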
The depositor's hits bear a star; i = inactive; x = no result shown.

SMILES	EP2 modulator	CHT block	PGE2 EP2 inh	CHT PAM	CHT activ conf	HEK293 MP dye
Cn1ccnc1C(NC(=O)Cc1ccc(O)cc1)c1ccc(F)c(F)c1 (stereo unspecified)	-6.5	x	6.0	x	x	x
CC1(C)Cc2c(c(N3CCOCC3)nc3sc4c(NN)ncnc4c23)CO1	1.2	x	17.7	x	x	x
O=C(CN1CCC(c2ccc(F)cc2)CC1)N1CCOCC1	-68.7	x	3.9	x	x	x
COc1ccc2c(c1)-c1c(sn(-c3ccccc3)c1=S)C(C)(C)N2	38.8	i	5.0	i	x	x
Cn1c(C(=O)NCCCN2CCOCC2)cc2c(=O)n(C)c3ccccc3c21	17.7	i	2.8	i	x	x
Cc1cc2oc(C(=O)Nc3ccc(S(=O)(=O)Nc4onc(C)c4C)cc3)cc(=O)c2cc1Cl	-8.5	i	15.9	i	37.2*	-34.7*
O=C(CSc1nnc(-c2ccccc2F)o1)N1c2ccccc2CCc2ccccc21	-2.8	x	13.2	x	x	x
Cn1c2ccccc2c2nnc(SCC(=O)NCC3CCCCC3)nc21	8.8	x	13.4	x	x	x
CS(=O)(=O)c1cncnc1C1CCCN(C(=O)Cc2ccc(Cl)cc2)C1 (stereo unspecified)	0.1	x	x	x	x	x
CC(C)(C)n1nnnc1C(c1ccc(C(F)(F)F)cc1)N(Cc1ccc(F)cc1)Cc1ccco1 (stereo unspecified)	10.8	i	2.5	11.5*	30.9*	i
CCCC1=[N+](CC(=O)c2ccccc2)CCn2c(C)ccc21	-9.8	i	9.6	8.14*	40.0*	i
CCOc1ccc(N(CC(=O)NCc2ccco2)S(=O)(=O)c2ccc(Cl)cc2)cc1	32.1	x	26.0	x	x	x
CC(=O)N1CCCc2cc(C(O)CN3CCN(c4cc(C)ccc4C)CC3)ccc21 (stereo unspecified)	-14.0	x	4.9	x	x	x
O=C(c1nc2ccccn2c1CN1CCCC(O)C1)N1CCN(C2CCCCC2)CC1 (stereo unspecified)	x	i	x	i	74.6*	-57.3*
Cc1cc(N2CCN(C(=O)Nc3ccc(F)cc3F)CC2)c2ccccc2n1	x	i	x	6.57*	53.0*	-70.6*
Cn1c(C(=O)NCCN2CCCCCC2)cc2c(=O)n(C)c3ccccc3c21	-0.1	i	7.9	i	25.3*	-27.4*
CCn1c2c(c(=N)c3c1CCC3)CCC2	2.4	i	5.2	i	x	x
O=C(C[n+]1cc(-c2ccc(Br)cc2)n2c1CCCCC2)c1ccccc1	18.6	i	2.0	i	23.4*	i
CN(C)CCNS(=O)(=O)c1ccc2c3c(cccc13)C(=O)N2	-59.6	i	12.2	6.51*	74.2*	-85.7*
C=CCn1c(=O)c(C(=O)NCCN(CC)CC)c(O)c2ccccc21	-4.1	i	6.4	i	x	x
COc1ccc(C(=O)N/N=C/c2ccccn2)cc1OC	-32.6	i	4.8	10.4*	54.2*	-66*
Nc1nc(/C=C/c2ccc(F)cc2)nc(-c2ccccc2O)n1	-25.7	i	9.1	i	x	x
CCC(=O)N1CCN(c2cc(N3CCN(C)CC3)c(F)cc2[N+](=O)[O-])CC1	12.5	i	3.0	7.97*	56.7*	-58.4*
O=C(NC1CCCCC1)C1OC(c2ccccc2)OC1C(=O)NC1CCCCC1 (stereo unspecified)	33.6	x	11.0	x	x	x
CC1Oc2ccccc2N(CC(=O)NCCO)C1=O (stereo unspecified)	-17.8	x	10.7	x	x	x
SMILES	EP2 modulator	CHT block	PGE2 EP2 inh	CHT PAM	CHT activ conf	HEK293 MP dye
CC[C@@H](Cn1ncc2ccccc2c1=O)NC(=O)c1cccs1	-3.0	x	8.4	x	x	x
Nc1nc(N2CCN(C(=O)c3ccco3)CC2)nc2ccccc12	12.2	i	13.9	6.44*	57.0*	-57.9*
COC1=C(Nc2ccccc2OC)C(=O)c2ccccc2C1=O	10.6	i	4.0	8.74*	36.7*	-41.4*
CCn1c2ccccc2n2c(=O)n(CC(=O)Nc3ccc4c(c3)OCO4)nc12	-3.5	x	x	x	x	x
CCOC(=O)c1cc2c(=O)n3cc(C)ccc3nc2n(CCCOC)c1=N	-1.8	x	5.0	x	x	x
CCCN(CCC)CCCNC(=S)Nc1ccc2nc(N3CCN(C)CC3)cc(C)c2c1	-50.7	i	2.4	i	52.0*	-26.7*
CCCC1=NCCn2cccc21	-26.5	i	9.1	i	x	x
Cc1cc(C)c(NC(=O)CSc2nccc(=O)[nH]2)c(C)c1	-1.7	x	23.0	x	x	x
CCCCN(CCCNC(=O)c1ccc(CS(=O)(=O)c2c(Cl)cccc2Cl)o1)Cc1ccccc1	x	i	x	i	43.9*	-41.7*
O=C(Nc1ccc(S(=O)(=O)Nc2ccccn2)cc1)c1ccc(Cl)cc1	-3.7	x	9.2	x	x	x
Nc1nc(N2CCN(C(=O)c3ccco3)CC2)nc2ccc(Br)cc12	-58.3	i	16.7	i	19.9*	-31.6*
COCCN1CC2=C(C1=O)C(c1ccc(F)cc1)NC(=O)N2 (stereo unspecified)	-43.2	x	2.0	x	x	x
Cc1ccc(N(CC(=O)Nc2c(C)n(C)n(-c3ccccc3)c2=O)S(C)(=O)=O)c(C)c1	34.4	i	5.8	i	x	x
CCN1CCS/C1=C/C=C/C1=[N+](CC)CCS1	-15.2	i	2.3	6.9*	45.5*	-31.1*
CS(=O)(=O)N1CCN(c2ccc(NC(=O)c3cccc(F)c3)cc2)CC1	6.5	x	8.5	x	x	x
CCCCNC(=O)c1c(N)n(/N=C/c2ccccn2)c2nc3ccccc3nc12	10.7	i	x	i	x	x
COc1ccccc1NS(=O)(=O)c1ccc(-c2cnc(C3CC3)o2)cc1	x	i	x	i	23.5*	i
Cc1nn2c(NCCN(C)C)c3c(nc2c1-c1ccccc1)CCCC3	-39.1	i	4.5	i	11.4*	-50.7*
CC(C)(C)n1nc2c(c1NC(=O)c1cc(Cl)ccc1[N+](=O)[O-])CS(=O)(=O)C2	x	i	x	7.17*	39.3*	i
CC(=O)N/N=C/c1cc(C(C)(C)C)cc(/C=N/NC(C)=O)c1O	11.2	i	13.6	8.42*	63.9*	-50.2*
C=CCn1c(=O)c(C(=O)NCC[N+](C)(CC)CC)c(O)c2ccccc21	-1.5	x	7.7	x	x	x
COc1ccccc1-c1nn2c(=O)cc(C)nc2s1	3.6	i	x	i	x	x
CCCC(c1nnnn1C1CCCC1)N(Cc1ccco1)Cc1cc2cc(C)cc(C)c2[nH]c1=O (stereo unspecified)	20.5	x	16.4	x	x	x
CCOc1ccc2c(c1)sc(N)[n+]2Cc1cc(C)cc2cccnc12	46.2	i	5.2	11.2*	51.9*	-33.6*
CCC1Oc2ccc(C)cc2N(CC(=O)N(Cc2ccccc2F)CC2CCCO2)C1=O (stereo unspecified)	25.6	x	2.3	x	x	x
CCN1CCc2c(sc(NC(=O)c3ccc4ccccc4c3)c2C(N)=O)C1	x	i	x	i	x	x
COc1cc(Nc2c3c(nc4ccccc24)CCC3)cc(OC)c1OC	x	i	x	i	36.0*	-35.6*

From PubChem
